# Inconclusive results are not listed. The source made the active and inactive calls. Unless noted, calls come from the whole dose curve; as a rule, active = well fitted curve in the direction sought with a large enough effect; inconclusive = small, poorly fitted or top-dose-only effect, or another doubt; inactive = no such curve, though single readings can be large; an effect the other way counts as inactive or inconclusive.
# Legend:
# [1] = molecular target: Estrogen receptor (Homo sapiens) (UniProt P03372); assay: qHTS assay for small molecule antagonists of estrogen receptor alpha signaling (AID 588513; active = well fitted curve in the direction sought with a large enough effect in the signal ratio, with a control signal flat, not every such curve was filed as active; the % refers to the signal ratio; note: % is set by controls: 0 for no effect and ±100 for the full control effect)
# Sequence of Estrogen receptor (Homo sapiens) (P03372 whole entry, looked up): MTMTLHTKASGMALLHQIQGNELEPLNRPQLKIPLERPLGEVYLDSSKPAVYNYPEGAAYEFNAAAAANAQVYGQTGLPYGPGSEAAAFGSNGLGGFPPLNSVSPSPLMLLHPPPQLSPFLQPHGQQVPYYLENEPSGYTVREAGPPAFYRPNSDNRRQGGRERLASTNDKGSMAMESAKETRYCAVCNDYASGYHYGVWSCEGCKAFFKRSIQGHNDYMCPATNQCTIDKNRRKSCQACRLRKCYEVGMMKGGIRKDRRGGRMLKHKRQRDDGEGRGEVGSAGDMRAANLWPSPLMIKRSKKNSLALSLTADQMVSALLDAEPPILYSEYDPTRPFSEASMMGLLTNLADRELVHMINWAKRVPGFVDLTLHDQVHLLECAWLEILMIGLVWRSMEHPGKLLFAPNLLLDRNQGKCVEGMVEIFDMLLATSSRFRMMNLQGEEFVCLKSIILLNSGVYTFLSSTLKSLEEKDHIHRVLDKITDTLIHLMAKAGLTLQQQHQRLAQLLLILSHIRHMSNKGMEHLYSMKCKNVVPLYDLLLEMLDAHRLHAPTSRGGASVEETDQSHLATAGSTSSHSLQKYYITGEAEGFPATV
# How it was run: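 ER-alpha-UAS-bla GripTite HEK 293 cells in medium with 2% charcoal/dextran-treated FBS were preincubated 4 h at 37 C, dosed with compound (1:2 titration), stimulated with 0.5nM 17-beta-estradiol for 18 h, then read by CCF4 beta-lactamase fluorescence.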
# [2] = molecular target: Estrogen receptor (Homo sapiens) (UniProt P03372); assay: qHTS assay for small molecule agonists of estrogen receptor alpha signaling (AID 588514; calls by dose curve; note: nearly all actives have a fitted effect of over 70% in size; note: potency is the fitted concentration of half-maximal effect;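 for activation: 0% = vehicle only and 100% = reference agonist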)
# How it was run: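 ER-alpha-UAS-bla GripTite HEK 293 cells in medium with 2% charcoal/dextran-treated FBS were treated with compound titrations at 37 C for 18 hrs; beta-lactamase reporter read by CCF4 fluorescence after 2 hrs at RT.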
# [3] = qHTS assay for small molecule antagonists of peroxisome proliferator-activated receptor delta signaling (AID 588535; active = well fitted inhibition curve with a large enough effect in the signal ratio, with a control signal flat, not every such curve was filed as active; the % refers to the signal ratio;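 for max response: cells co-treated with a PPAR-delta agonist as stimulator during compound exposure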); conditions: HEK293T PPARd-UAS-bla, beta-lactamase FRET ratio, 18 h; 460 nm channel
# How it was run: (§1)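 GeneBLAzer PPAR-delta-UAS-bla HEK293T cells in medium with 2% charcoal/dextran FBS were preincubated 5 hrs at 37 C, then given compounds, incubated 18 hrs at 37 C, and read by CCF4 beta-lactamase fluorescence; IC50 from Hill fits.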
# [4] = molecular target: Peroxisome proliferator-activated receptor delta (Homo sapiens) (UniProt Q03181); assay: as above
# Sequence of Peroxisome proliferator-activated receptor delta (Homo sapiens) (Q03181 whole entry, looked up): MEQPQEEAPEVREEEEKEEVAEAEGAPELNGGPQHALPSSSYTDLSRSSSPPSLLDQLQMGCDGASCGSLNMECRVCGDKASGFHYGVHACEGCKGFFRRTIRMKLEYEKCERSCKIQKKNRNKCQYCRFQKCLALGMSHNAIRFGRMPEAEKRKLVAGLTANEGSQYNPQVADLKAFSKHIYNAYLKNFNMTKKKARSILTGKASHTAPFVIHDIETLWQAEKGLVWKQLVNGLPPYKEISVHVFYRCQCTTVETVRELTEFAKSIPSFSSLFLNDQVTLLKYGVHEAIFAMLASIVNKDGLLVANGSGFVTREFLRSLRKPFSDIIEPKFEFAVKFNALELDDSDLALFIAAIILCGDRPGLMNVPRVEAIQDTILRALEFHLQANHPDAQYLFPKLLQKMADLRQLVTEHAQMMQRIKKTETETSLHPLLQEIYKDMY
# How it was run: as §1
# [5] = molecular target: Vitamin D3 receptor (Homo sapiens) (UniProt P11473); assay: qHTS assay for small molecule agonists of vitamin D receptor signaling (AID 588543; calls by dose curve;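 note: 0% = DMSO basal and 100% = reference agonist control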)
# Sequence of Vitamin D3 receptor (Homo sapiens) (P11473 whole entry, looked up): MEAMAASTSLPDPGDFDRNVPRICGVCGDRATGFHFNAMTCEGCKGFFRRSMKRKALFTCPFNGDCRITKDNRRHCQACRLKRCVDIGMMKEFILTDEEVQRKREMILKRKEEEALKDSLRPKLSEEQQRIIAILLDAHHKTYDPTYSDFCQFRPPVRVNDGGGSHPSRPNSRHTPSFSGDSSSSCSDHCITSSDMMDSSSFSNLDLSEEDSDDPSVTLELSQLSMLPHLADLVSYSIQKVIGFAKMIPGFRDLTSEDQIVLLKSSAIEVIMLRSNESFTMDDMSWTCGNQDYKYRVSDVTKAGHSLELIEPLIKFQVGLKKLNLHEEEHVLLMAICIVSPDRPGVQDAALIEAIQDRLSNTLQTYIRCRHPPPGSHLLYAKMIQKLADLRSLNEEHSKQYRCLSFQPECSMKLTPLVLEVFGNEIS
# How it was run: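 GeneBLAzer VDR-UAS-bla HEK293T cells in 2% charcoal-stripped FBS medium were dosed with compound titrations for 16 h at 37 °C; CCF4 β-lactamase readout (405 nm ex, 460/530 nm em). EC50 and efficacy from Hill fits, normalized to 50 nM calcitriol (100%) and DMSO (0%).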
# [6] = qHTS assay for small molecule agonists of retinoid X receptor alpha signaling (AID 588544; calls by dose curve;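 for activation: 0% = DMSO basal wells and 100% = reference agonist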); conditions: HEK293T RXRa-UAS-bla, beta-lactamase reporter, 18 h; 530 nm emission
# [7] = molecular target: Retinoic acid receptor RXR-alpha (Homo sapiens) (UniProt P19793); assay: as above
# Sequence of Retinoic acid receptor RXR-alpha (Homo sapiens) (P19793 whole entry, looked up): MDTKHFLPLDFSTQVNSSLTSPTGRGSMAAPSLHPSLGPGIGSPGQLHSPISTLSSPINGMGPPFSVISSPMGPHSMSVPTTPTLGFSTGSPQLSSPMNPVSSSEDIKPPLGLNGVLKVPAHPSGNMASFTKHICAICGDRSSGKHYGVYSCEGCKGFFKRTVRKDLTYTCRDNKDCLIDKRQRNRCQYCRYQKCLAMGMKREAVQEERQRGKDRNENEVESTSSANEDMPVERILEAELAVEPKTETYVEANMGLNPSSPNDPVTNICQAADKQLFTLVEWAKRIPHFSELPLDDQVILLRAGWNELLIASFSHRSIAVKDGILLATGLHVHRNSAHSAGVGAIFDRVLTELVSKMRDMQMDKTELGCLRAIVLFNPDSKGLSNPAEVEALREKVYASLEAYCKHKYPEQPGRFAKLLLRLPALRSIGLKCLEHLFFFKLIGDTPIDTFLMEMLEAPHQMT
# [8] = qHTS assay for small molecule antagonists of retinoid X receptor alpha signaling (AID 588546; active = well fitted inhibition curve with a large enough effect in the signal ratio, with a control signal flat, not every such curve was filed as active; the % refers to the signal ratio;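 note: cells stimulated with 9-cis-retinoic acid as agonist; % is set by controls: 0 for no effect and ±100 for the full control effect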); conditions: HEK293T RXRa-UAS-bla, beta-lactamase ratio, antagonist mode; measured here: W530 green channel, cytotoxicity proxy
# How it was run: (§2)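 Beta-lactamase reporter inhibition, read as CCF4 fluorescence ratio (ex 405, em 460/530 nm) after 2 h at RT. HEK293T UAS-bla cells, 2500/well, were stimulated with 9-cis-RA at 500 or 100 nM final alongside test compound for 18 h at 37 C.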
# [9] = molecular target: Retinoic acid receptor RXR-alpha (Homo sapiens) (UniProt P19793); assay: as above; conditions: HEK293T RXRa-UAS-bla, beta-lactamase ratio, antagonist mode
# How it was run: as §2
# [10] = qHTS assay for small molecule activators of the p53 signaling pathway (AID 651743; active = well fitted activation curve with a large enough effect in the signal ratio, not every such curve was filed as active; the % refers to the signal ratio; note: series mostly up to about 92 µM; % of control where 0% means no effect); conditions: HCT-116 p53RE-bla, beta-lactamase FRET ratio, 16 h; activation: stronger effect = higher value
# How it was run: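 p53RE-bla HCT-116 cells with a stably integrated beta-lactamase reporter under p53 response elements were plated, rested 5 hours at 37 C/5% CO2, then exposed to compounds in DMSO for 16 hours at 37 C. LiveBLAzer B/G FRET substrate was read after 2 hours at room temperature.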
# [11] = qHTS assay for small molecule activators of the nuclear factor-kappa B (NF-kB) signaling pathway (AID 651749; active = well fitted activation curve with a large enough effect in the signal ratio; the % refers to the signal ratio; note: series mostly up to about 77 µM; % of control where 0% means no effect); conditions: NF-kB-bla ME-180 cells, beta-lactamase FRET ratio, 16 h; activation: stronger effect = higher value
# How it was run: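 ME-180 cells stably carrying a beta-lactamase reporter under an NF-kB response element were exposed to compound or DMSO vehicle for 16 hr at 37C, 5% CO2. Pathway activation was read by FRET, since reporter expression disrupts FRET.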
# [12] = qHTS assay for environmental chemicals that activate the Aryl hydrocarbon Receptor (AhR) signaling pathway (AID 651777); conditions: 1A2-DRE human hepatoma cells, luciferase, 24 h; activation: stronger effect = higher value; note: % of control where 0% means no effect; nearly all actives have a fitted effect of over 15% in size
# How it was run: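 Luminescence (One-Glo, 30 min, room temperature) reports AhR-driven luciferase in stably transfected human hepatoma cells bearing DRE and CYP1A2 promoter. Cells (1,200/well) were treated with compound for 24 hr at 37 C in qHTS format.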
# [13] = molecular target: Peroxisome proliferator-activated receptor alpha (Homo sapiens) (UniProt Q07869); assay: qHTS assay for small molecule agonists of the peroxisome proliferator-activated receptor alpha (PPARalpha) signaling pathway (AID 651778); conditions: PathHunter PPARalpha complementation, chemiluminescence, 6 h; max response: stronger effect = higher value; note: % of control where 0% means no effect
# Sequence of Peroxisome proliferator-activated receptor alpha (Homo sapiens) (Q07869 whole entry, looked up): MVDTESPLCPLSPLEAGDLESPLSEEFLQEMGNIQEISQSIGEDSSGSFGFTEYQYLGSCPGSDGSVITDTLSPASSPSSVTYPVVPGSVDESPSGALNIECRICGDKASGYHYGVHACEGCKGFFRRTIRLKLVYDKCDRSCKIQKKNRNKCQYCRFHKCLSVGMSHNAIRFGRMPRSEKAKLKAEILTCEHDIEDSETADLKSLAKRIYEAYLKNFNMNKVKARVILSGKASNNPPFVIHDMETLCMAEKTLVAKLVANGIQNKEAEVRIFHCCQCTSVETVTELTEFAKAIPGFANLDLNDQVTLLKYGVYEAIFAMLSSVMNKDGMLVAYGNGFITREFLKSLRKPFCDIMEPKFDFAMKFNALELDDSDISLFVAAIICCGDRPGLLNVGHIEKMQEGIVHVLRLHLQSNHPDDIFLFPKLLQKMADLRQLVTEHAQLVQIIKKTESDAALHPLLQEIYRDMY
# How it was run: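 Cells plated at 2,000/well and held overnight at 37 C, 5% CO2, then compound added by pin tool for 6 hr; after PathHunter detection reagent and 60 min at room temperature, chemiluminescence from enzyme complementation was read.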
# [14] = qHTS assay for small molecule agonists of the antioxidant response element (ARE) signaling pathway measured by Nrf2-dependant transcriptional activity - cell viability counter screen (AID 720653; active = well fitted curve in the direction sought with a large enough effect in the repeat runs; an effect the other way counts as inactive or inconclusive; note: % is set by controls: 0 for no effect and ±100 for the full control effect); conditions: ARE-bla HepG2 viability, CellTiter-Glo ATP luminescence, 16 h; max response: stronger effect = lower value
# How it was run: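 ARE-bla HepG2 cells (2,000/well) rested 5 hrs at 37C/5% CO2, then exposed to compounds in DMSO for 16 hrs. Viability was read in the same wells as intracellular ATP by luminescence, 30 min at room temperature after reagent addition.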
# [15] = qHTS assay for cell viability of HEK293 cells (AID 743288); conditions: ATP luminescence (CellTiter-Glo), 18 h; max response: stronger effect = lower value; note: % is set by controls: 0 for no effect and ±100 for the full control effect; nearly all actives have a fitted effect of over 50% in size
# How it was run: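 Parental HEK293 cells were seeded at 2,000 cells/well, rested at least 5 h at 37 C, then exposed to compounds in DMSO for 18 h at 37 C. Viability was read as ATP-dependent luciferase luminescence after 30 min at room temperature.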
# [16] = qHTS assay for cell viability of the p53RE-bla HCT-116 cell line (AID 743292); note: % is set by controls: 0 for no effect and ±100 for the full control effect; nearly all actives have a fitted effect of over 55% in size
# How it was run: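 ATP-based luminescent viability (CellTiter-Glo, 30 min RT) after 16 h compound treatment at 37 C of p53RE-bla HCT-116 cells, seeded at 4,000 cells/well and rested 5 h before dosing.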
# [17] = molecular target: Nuclear receptor subfamily 1 group I member 2 (Rattus norvegicus) (UniProt Q9R1A7); assay: qHTS assay for small molecule activators of the rat pregnane X receptor (rPXR) signaling pathway (AID 651751; call rule not given here; note: 0% is about no effect); conditions: rPXR reporter cells, luciferase (One-Glo), 24 h
# Sequence of Nuclear receptor subfamily 1 group I member 2 (Rattus norvegicus) (Q9R1A7 whole entry, looked up): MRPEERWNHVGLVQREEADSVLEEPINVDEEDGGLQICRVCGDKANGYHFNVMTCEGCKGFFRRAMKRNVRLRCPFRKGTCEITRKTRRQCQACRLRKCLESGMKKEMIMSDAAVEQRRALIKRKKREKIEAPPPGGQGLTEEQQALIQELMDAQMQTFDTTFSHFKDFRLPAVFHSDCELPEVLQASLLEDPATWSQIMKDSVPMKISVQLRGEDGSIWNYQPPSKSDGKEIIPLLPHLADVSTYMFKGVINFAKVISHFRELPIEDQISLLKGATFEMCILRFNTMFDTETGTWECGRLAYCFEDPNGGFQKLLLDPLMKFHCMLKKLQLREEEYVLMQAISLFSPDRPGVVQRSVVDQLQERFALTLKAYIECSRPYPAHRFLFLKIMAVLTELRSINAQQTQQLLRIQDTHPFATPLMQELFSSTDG
# [18] = qHTS assay for small molecule activators of the human pregnane X receptor (PXR) signaling pathway (AID 720659; call rule not given here; note: 0% is about no effect)
Compound,Potency [1],Potency [2],max response [3],Potency [4],outcome [5],max response [6],Potency [7],max response [8],max response [9],activation [10],activation [11],activation [12],max response [13],max response [14],max response [15],Potency [16],max response [17],outcome [18]
C=C(C)C(=O)OCCOC(=O)C(=C)C,inactive,inactive,-2.87%,inactive,inactive,0.328%,inactive,-22.3%,-2.81% (inactive),-1.01% (inactive),-0.69% (inactive),-1.11% (inactive),-3.02% (inactive),-15.5% (inactive),-1.71% (inactive),inactive,-5.37% (inactive),inactive
CC/C=C\CCOC(=O)c1ccccc1O,inactive,25.1 µM (active),-19.1%,inactive,inactive,-9.64%,inactive,-7.38%,0.792% (inactive),-5.63% (inactive),-0.397% (inactive),1.45% (inactive),0.589% (inactive),6.72% (inactive),0.746% (inactive),inactive,5.21% (inactive),inactive
c1ccc2c(c1)Cc1ccccc1-2,inactive,inactive,–,–,–,-12.1%,inactive,-16.6%,-2.65% (inactive),2.83% (inactive),-1.09% (inactive),1.34% (inactive),-0.262% (inactive),-7.29% (inactive),-4.41% (inactive),inactive,-3.34% (inactive),inactive
O=C(O)c1ccc2c(c1)C(=O)OC2=O,inactive,inactive,–,–,inactive,-9.87%,inactive,-2.35%,-0.339% (inactive),-0.551% (inactive),0.891% (inactive),1.29% (inactive),-0.399% (inactive),-5.37% (inactive),-7.11% (inactive),inactive,0.711% (inactive),–

# Source: PubChem BioAssay (NCATS)
